Experiment [1] in a line: qHTS assay to identify small molecule antagonists of the estrogen related receptor (ERR) signaling pathway - cell viability counter screen (AID 1224818). The method, boiled down: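 Multiplexed counter screen to separate cytotoxic compounds from true ERR modulators. ERR cells received DMSO-dissolved compounds after a 6 h pre-incubation, were exposed 17.5 h at 37 C, then assayed with CellTiter-Fluor fluorescence.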

Experiment [2] is described as follows: qHTS assay to identify small molecule antagonists of the estrogen related receptor (ERR) signaling pathway (AID 1224819; further: nearly all actives have a fitted effect of over 50% in size). The method, boiled down: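 Seed ERR cells 2,000/well; rest 6 h at 37 C/5% CO2; pin compounds in DMSO; incubate 18 h at 37 C; add One-Glo; wait 30 min at room temperature; measure luminescence.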
In general terms: In qHTS, concentration-response curves come from the screen itself.

The nature of experiment [3]: qHTS assay to identify small molecule agonists of the estrogen related receptor (ERR) signaling pathway (AID 1224820). In outline:
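Cells: ERR line from NTP, 2,000/well. Pre-incubation 6 h, 37 C/5% CO2. Compound (DMSO) pin transfer, 18 h 37 C. One-Glo, 30 min RT, luminescence.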

Experiment [4] in a line: qHTS assay to identify small molecule antagonists of the estrogen related receptor signaling pathway with the pleiotropic PPARgamma coactivator (PGC) cell viability counter screen (AID 1224822). In outline: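 Cells: PGC/ERR, 2,000/well, 1536-well format. Pre-incubation 6 h, 37 C/5% CO2. Compound exposure 17.5 h, 37 C. Detection: CellTiter-Fluor, 30 min, fluorescence.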

The nature of experiment [5]: qHTS assay to identify small molecule agonists of the estrogen related receptor signaling pathway with the pleiotropic PPARgamma coactivator (PGC) (AID 1224823). The method, boiled down:
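Steps: plate PGC/ERR cells at 2,000 cells/well; incubate 6 h, 37 C/5% CO2; pin-transfer compounds (DMSO); incubate 18 h, 37 C; add One-Glo; 30 min RT; read luminescence.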

The test system of experiment [6] is estrogen-related receptor alpha (ERRalpha) with PGC-1alpha coactivator, human. The experiment in a line: qHTS assay to identify small molecule antagonists of the estrogen related receptor signaling pathway with the pleiotropic PPARgamma coactivator (PGC) (AID 1224821; calls by dose curve; further: nearly all actives have a fitted effect of over 50% in size). The method, boiled down:
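Luminescent read-out (One-Glo, 30 min at room temperature) following 18 h treatment of PGC/ERR cells at 37 C with compounds delivered in DMSO. Cells had settled 6 h at 37 C/5% CO2 before dosing.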

Records with an inconclusive call do not appear. Activity calls are given as the source filed them. Unless noted, the call rests on the fitted dose curve; in most records, active means well fitted curve in the direction sought with a large enough effect in the repeat runs; inconclusive means weak or mixed curves; inactive means no such curve, though single readings can be large; an effect the other way counts as inactive or inconclusive.
Potency means the concentration at half of the fitted maximal effect.

For `NCC1OC(OC2C(O)[C@@H](OC3C(O)C(N)CC(N)C3OC3OC(CO)C(O)C(O)C3N)O[C@@H]2CO)C(N)C(O)C1O` (some centres not stated), the Potency entry in experiment [1], in experiment [2], in experiment [3], in experiment [4] and in experiment [5] was “inactive” throughout.

On to `NC(C(=O)N[C@@H]1C(=O)N2C(C(=O)O)=C(Cl)CS[C@H]12)c1ccccc1` (some centres not stated), for which the Potency entry in experiment [1], in experiment [2], in experiment [3], in experiment [4] and in experiment [5] was “inactive” each time.

In the case of `O=C(O)C1=CC(=C(c2ccc(O)c(C(=O)O)c2)c2ccc(O)c(C(=O)O)c2)C=CC1=O`, the Potency entry in experiment [1], in experiment [2], in experiment [3], in experiment [4] and in experiment [5] was “inactive” throughout.

As for `Cn1ncc(S(=O)(=O)Cc2ccccc2)c(Br)c1=O`, the Potency result in experiment [1], in experiment [2], in experiment [3], in experiment [6] and in experiment [5] was “inactive” in each case.

With `Fc1cccc(/C=N/N=C/c2cccc(F)c2)c1`, the Potency result in experiment [1], in experiment [2] and in experiment [4] was “inactive” each time. Besides, the Potency was 15.5 µM (active) in experiment [3] and 12.3 µM (active) in experiment [5].

With `CCN1/C(=C/C(C)=O)Sc2ccc(OC)cc21`, the Potency result in experiment [1], in experiment [3], in experiment [4] and in experiment [5] was “inactive” each time. Besides, the Potency in experiment [2] was 11.9 µM (active).

For `O=C(c1cc(O)c(O)c([N+](=O)[O-])c1)c1ccccc1F`, the Potency entry in experiment [1], in experiment [3] and in experiment [5] was “inactive” each time. In addition, the Potency in experiment [2] is 25.6 µM (active); in experiment [6], 22.8 µM (active).

For the compound `CCCC[C@@]1(C2CCCC2)Cc2cc(OCC(=O)O)c(Cl)c(Cl)c2C1=O`, the Potency result in experiment [1], in experiment [3] and in experiment [5] was “inactive” in each case. Further, the Potency is 11.4 µM (active) in experiment [2] and 13.9 µM (active) in experiment [6].

`N#Cc1cc([N+](=O)[O-])c2sc(C(N)=O)[n+]([O-])c2c1`: the Potency entry in experiment [1], in experiment [2], in experiment [3], in experiment [4] and in experiment [5] was “inactive” each time.

Turning to `COc1ccc(-c2cc3ncc(C)n3c(Nc3ncccc3C(N)=O)n2)cc1OC`, the Potency result in experiment [1], in experiment [3], in experiment [4] and in experiment [5] was “inactive” throughout. Also, in experiment [2], the Potency was 2.87 µM (active).

For the compound `CCCN(CC1CC1)c1nc(C)nc(Nc2c(Cl)cc(Cl)cc2Cl)c1Cl`, the Potency entry in experiment [1], in experiment [2], in experiment [3], in experiment [4] and in experiment [5] was “inactive” throughout.

In the case of `Brc1c(Br)c(Br)c2[nH]cnc2c1Br`, the Potency entry in experiment [1], in experiment [3] and in experiment [5] was “inactive” in each case. Moreover, the figures for the Potency in experiment [2] and in experiment [6] were 19.6 µM (active) and 6.94 µM (active), respectively.

On to `O=C(N[C@@H](Cc1ccccc1)C(=O)CCl)OCc1ccccc1`, for which the results for the Potency in experiment [1], in experiment [2] and in experiment [4] were 19.6 µM (active), 21.1 µM (active) and 16.8 µM (active), respectively. In addition, the Potency result in experiment [3] and in experiment [5] was “inactive” in each case.

Turning to `CC(C)(NS(=O)(=O)c1ccc(Oc2ccc(F)cc2)cc1)C(=O)NO`, the Potency entry in experiment [1], in experiment [3], in experiment [4] and in experiment [5] was “inactive” throughout. Also, the Potency in experiment [2] is 2.46 µM (active).

On to `CCN(CC)CCNC(=O)c1ccc(NS(C)(=O)=O)cc1`, for which the Potency entry in experiment [1], in experiment [2], in experiment [3], in experiment [4] and in experiment [5] was “inactive” in each case.

On to `Oc1cc(O)cc(/C=C/c2ccc(O)c(O)c2)c1`, for which the Potency entry in experiment [1], in experiment [2] and in experiment [4] was “inactive” throughout. Moreover, the Potency in experiment [3] is 8.41 µM (active); in experiment [5], 18.1 µM (active).

Regarding `CCCCCCCCCCCCCCCCCCN(CCCCCCCCCCCCCCCCCC)CCCN(CCO)CCO`, the Potency entry in experiment [1], in experiment [2], in experiment [3], in experiment [4] and in experiment [5] was “inactive” throughout.

`CN1CCN(c2nc3cc(C(F)(F)F)ccc3n3cccc23)CC1`: the Potency result in experiment [1], in experiment [2], in experiment [3], in experiment [4] and in experiment [5] was “inactive” each time.

As for `N#C/C(=C\c1ccc(O)c(O)c1)C(=O)NCCCNC(=O)/C(C#N)=C/c1ccc(O)c(O)c1`, the Potency result in experiment [1], in experiment [2], in experiment [3], in experiment [6] and in experiment [5] was “inactive” in each case.

In the case of `CCc1cncnc1N1CCN(Cc2nc3ccc(C(F)(F)F)cc3[nH]2)CC1`, the Potency result in experiment [1], in experiment [3], in experiment [4] and in experiment [5] was “inactive” in each case. Further, the Potency in experiment [2] is 6.94 µM (active).

Consider `C=CCNc1ncnc2ccc(Br)cc12`, for which the Potency result in experiment [1], in experiment [3], in experiment [4] and in experiment [5] was “inactive” each time. Moreover, the Potency in experiment [2] is 9.44 µM (active).

Consider `CO/N=C(\C(=O)N[C@@H]1C(=O)N2C(C(=O)O)=C(COC(C)=O)CS[C@H]12)c1csc(N)n1` (stereo in doubt), for which the Potency entry in experiment [1], in experiment [2], in experiment [3] and in experiment [4] was “inactive” each time.

On to `COc1cc(SC)ccc1C(=O)N1CCC(Cc2ccccc2)CC1`, for which the Potency entry in experiment [1], in experiment [3], in experiment [4] and in experiment [5] was “inactive” throughout. The Potency in experiment [2] was 20.3 µM (active).

With `CC1CN(S(=O)(=O)c2cccc3cnccc23)CCN1` (configuration not stated), the Potency entry in experiment [1], in experiment [2], in experiment [3], in experiment [4] and in experiment [5] was “inactive” in each case.

With `C#C[C@]1(O)CC[C@H]2[C@@H]3CCC4=Cc5oncc5CC4(C)[C@H]3CCC21C` (some centres not stated), the Potency entry in experiment [1], in experiment [3] and in experiment [5] was “inactive” each time. The Potency was 16.8 µM (active) in experiment [2] and 19.6 µM (active) in experiment [6].

Take `Nc1ncnc2c1nc(Sc1ccc(Cl)cc1)n2[C@H]1OC2COP(=O)(O)O[C@@H]2C1O` (some centres not stated): the Potency result in experiment [1], in experiment [2], in experiment [3] and in experiment [4] was “inactive” each time.

Turning to `Nc1nc(N)c2nc(CNc3ccc(C(=O)NC(CCC(=O)O)C(=O)O)cc3)cnc2n1` (configuration not stated), the Potency result in experiment [1], in experiment [3], in experiment [4] and in experiment [5] was “inactive” throughout. The Potency in experiment [2] is 0.0438 µM (active).

Consider `NCCCCC(=O)O`, for which the Potency result in experiment [1], in experiment [2], in experiment [3] and in experiment [4] was “inactive” each time.

In the case of `N[C@H](C(=O)O)[C@H](Cc1ccccc1)C(=O)O`, the Potency result in experiment [1], in experiment [2], in experiment [6], in experiment [4] and in experiment [5] was “inactive” each time.

For `CCCCCCCCCCCCCCCCCC(=O)OC(CC(=O)O)C[N+](C)(C)C` (configuration not stated), the Potency result in experiment [1], in experiment [2], in experiment [6], in experiment [4] and in experiment [5] was “inactive” in each case.

On to `CC(C)(CO)Cc1cc(C(C)(C)C)c(O)c(C(C)(C)C)c1`, for which the Potency result in experiment [1], in experiment [3], in experiment [6], in experiment [4] and in experiment [5] was “inactive” throughout.

In the case of `CCCn1c(=O)c2[nH]c(C3CCCC3)nc2n(CCC)c1=O`, the Potency entry in experiment [1], in experiment [2], in experiment [6], in experiment [4] and in experiment [5] was “inactive” each time.

For the compound `O=C(O)c1cc2cc(F)ccc2[nH]1`, the Potency result in experiment [1], in experiment [2], in experiment [6], in experiment [4] and in experiment [5] was “inactive” throughout.

Values taken from PubChem BioAssay (Tox21).
